An excerpt weighted towards active compounds, which were near 19% of everything screened.
IL1B secr inh = inhibitors of inflammasome signaling (IL-1 beta secretion); actives 4.7% (n = 360,000); THP-1 LPS/ATP IL-1B secretion, AlphaLISA, 16 h; hits give low values; AID 743279; activity change, % at 57.5 µM; in the data active = activity change below about -50%; inconclusive = mostly about -30% to -49%
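Secreted IL-1B measured by AlphaLISA bead assay after 16 h compound exposure of THP-1 cells; compounds (final up to 57.5 uM) added 1 h before LPS (250 ng/mL) and ATP (1.25 mM) stimulation; lower signal means less secretion.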
HT1080NT lethal = kills 2HG-producing HT-1080-NT fibrosarcoma cells. Potency, µM (doses to about 46.1 µM), for the others: top-dose activity, negative = less viability, hits mostly cytotoxic. HT-1080-NT fibrosarcoma viability, CellTiter-Glo ATP luminescence, 48 h. actives 1.6% (n = 360,000);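 note: NT is the 2HG producing partner of a matched IDH1 knockdown line; potency is the fitted concentration of half-maximal effect; 0% = DMSO-treated cells and -100% = media-only wells without cells; nearly all actives have a fitted effect of over 55% in size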
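Viability of the 2HG-overproducing fibrosarcoma line after 48 hours of compound exposure at 37 degrees C was determined by luminescence with CellTiter-Glo, and concentration-effect curves were then fitted and categorized.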
TDP1 cell CPT = DT40-hTDP1 cell growth loss with CPT. chicken DT40 Tdp1-/-;hTDP1 cells + 20 nM CPT, ATP luminescence, 48 h. Potency, µM (highest dose often 46.2 µM), for the others: top-dose activity change, negative = growth inhibition, actives largely listed as inhibitors. actives 12% (n = 420,000). AID 686979; note: potency is the fitted concentration of half-maximal effect; nearly all actives have a fitted effect of over 55% in size
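Cell growth measured by CellTiter-Glo luminescence after a minimum 48 h, 37 C compound exposure with 20 nM CPT in Tdp1-knockout DT40 cells stably expressing hTDP1, seeded 400/well; qHTS titration format.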
HT1080 IDH1KD tx = kills HT-1080 cells with IDH1 knockdown; HT-1080 IDH1 knockdown viability, ATP luminescence, 48 h; Potency, µM (highest dose often 46.1 µM), for inactives: at the top dose activity, negative = toxicity, most hits filed as cytotoxic; actives 2% (n = 360,000); AID 686971;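 note: potency is the fitted concentration of half-maximal effect; 0% = DMSO wells and -100% = cell-free medium wells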
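Cytotoxicity counter-line: IDH1KD HT-1080, 48 h, CellTiter-Glo. Curves classed by r2, magnitude and activity.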
TDP1 cell noCPT = qHTS for Inhibitors of human tyrosyl-DNA phosphodiesterase 1 (TDP1): qHTS in cells in absence of CPT | DT40 Tdp1-/- hTDP1 cells, no CPT, ATP luminescence, 48 h | Potency, µM (titrated, usually from 46.2 µM), for the others: at the top dose activity change, negative = growth inhibition, hits mostly inhibitors | actives 15% (n = 420,000); note: potency is the fitted concentration of half-maximal effect; nearly all actives have a fitted effect of over 55% in size
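Camptothecin absent (DMSO only). Human TDP1-complemented DT40 knockout cells, 400 cells/well, 37 °C for minimum 48 hr; ATP measured via CellTiter-Glo, 30 min dark incubation, luminescence.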
* = called active by the depositor; ? = inconclusive; . = no result given; [ ] = another dose, or the depositor's remark. Unless noted, calls come from the whole dose curve; as a rule, active = well fitted curve in the direction sought with a large enough effect; inconclusive = small, poorly fitted or top-dose-only effect, or another doubt; inactive = no such curve, though single readings can be large; an effect the other way counts as inactive or inconclusive. Unless noted, % is set by controls: 0 for no effect and ±100 for the full control effect.

SMILES | IL1B secr inh | HT1080NT lethal | TDP1 cell CPT | HT1080 IDH1KD tx | TDP1 cell noCPT
COc1ccc(Cc2nc3ccc(C(=O)NCc4cc(Br)ccc4OC)cc3o2)cc1 | . | . | ? | . | -25%
COCCn1c(N)c(S(=O)(=O)c2cccs2)c2nc3ccccc3nc21 | -23 | -27% | 0% | 17%[9.24 µM] | -17%
CCC1CCCCN1C(=O)CCS(=O)(=O)c1ccccc1 (stereo not drawn) | 12 | 8% | 1% | 8% | 24%
COc1ccc([C@H]2CC(=O)C=C(c3ccc4ncccc4c3)C2)cc1OC | ? | -4% | ? | -5% | 21µM*
COc1ccc(/C=C2\SC(=O)N(CCC(=O)N3CCCCC3CCO)C2=O)cc1 (stereo not drawn) | -17 | 8% | ? | 13% | 21µM*
Cc1ccc(OCCN2CCN(C(=O)CCC(=O)Nc3nnc(C(C)C)s3)CC2)cc1 | -19 | -11% | ? | -9% | 23µM*
O=[N+]([O-])c1ccc(NN=Cc2ccccc2)nc1 | -7 | 13% | -4% | 10% | -2%
C/C(=N\NC(=O)C1CCCN(S(=O)(=O)c2ccccc2)C1)c1ccccn1 (stereo not drawn) | 92 | ? | 5.8µM* | ? | 3.3µM*
CN(CC(=O)Nc1ccccc1Cl)C(=O)COC(=O)CSc1ccc(Cl)cc1 | 6 | -3%[9.24 µM] | -21% | 0% | 9%
O=C(NCCCCc1ccccc1)NC[C@@H]1CC[C@@H](Cc2ccc(-c3ccccc3)cc2)O1 | -13 | -16% | 16µM* | -21% | 15µM*
CN(C(=O)c1cccc(Br)c1)C1CCS(=O)(=O)C1 (stereo not drawn) | 6 | 15% | 15% | 11% | 0%
Cc1ccc(-n2nnnc2CNC(=O)c2ccccc2)cc1C | . | . | -17% | . | -15%
O=C(Cn1c2ncccc2c(=O)n1-c1ccccc1)Nc1ccc(F)c(F)c1 | . | . | -11% | . | -14%
O=S(=O)(NC1CCCCC1Oc1ccccc1)c1ccc(Cl)cc1 (stereo not drawn) | 13 | ? | -11% | ? | ?
C=CCn1c(=O)c(C(=O)Nc2ncccc2C)c(O)c2ccccc21 | -8 | ? | -9% | ? | -9%
O=C(Nc1ccccc1)c1ccc2nc(-c3ccco3)c(-c3ccco3)nc2c1 | ? | ? | 21µM* | ? | 23µM*
CC(C)C[C@H]1CNC(=S)N1CC1CCCN1C[C@H](CC(C)C)N1C[C@H](CC(C)C)N(CC2CCCCCC2)C1=S (stereo partly drawn) | 16 | -6% | 18µM* | 1% | 16µM*
Cc1cc(C(F)F)n2nc(C(=O)Nc3sc4c(c3C(N)=O)CCC4)nc2n1 | ? | 21% | ? | 17% | ?
O=C(O)c1cc(S(=O)(=O)N2CCOCC2)ccc1N1CCCCC1 | 0 | 15% | 7% | 17% | -22%
COc1cccc(CNc2nc(NCc3ccccc3)nc3ccsc23)c1 | -55* | 21µM* | 2.1µM* | ? | 4.1µM*
Cc1cc(C)cc(NC(=O)C2CCN(S(=O)(=O)c3cccc4nonc34)CC2)c1 | . | . | -21% | . | -19%
Cc1ncc2c(c1CNC(=O)c1ccc3c(c1)OCO3)CCN(C(=O)c1ccc3ccccc3c1)C2 | . | . | 7%[9.04 µM] | . | -19%
O=C(O)C1=C(CSc2nnnn2CS(=O)(=O)O)CS[C@@H]2[C@H](NC(=O)[C@H](O)c3ccccc3)C(=O)N12 | . | . | 2% | . | -28%
Cc1cscc1-c1nc(NCC2CC2)nc2ccsc12 | 48 | 15% | ? | -3% | ?

From PubChem BioAssay
